# Source: PubChem
# D1 allo mod = allosteric modulators of human D1 dopamine receptor; HEK293 D1, CRE-luciferase, dopamine EC30 potentiation; actives deviate in either direction; 5.9% of 58,000 active; P21728; AID 641; B-score at 10 µM;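 active = luminescence count or its row- and column-corrected plate score outside the 99.7% band of the plate's sample wells, on either side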
# Target sequence (P21728 whole entry, looked up): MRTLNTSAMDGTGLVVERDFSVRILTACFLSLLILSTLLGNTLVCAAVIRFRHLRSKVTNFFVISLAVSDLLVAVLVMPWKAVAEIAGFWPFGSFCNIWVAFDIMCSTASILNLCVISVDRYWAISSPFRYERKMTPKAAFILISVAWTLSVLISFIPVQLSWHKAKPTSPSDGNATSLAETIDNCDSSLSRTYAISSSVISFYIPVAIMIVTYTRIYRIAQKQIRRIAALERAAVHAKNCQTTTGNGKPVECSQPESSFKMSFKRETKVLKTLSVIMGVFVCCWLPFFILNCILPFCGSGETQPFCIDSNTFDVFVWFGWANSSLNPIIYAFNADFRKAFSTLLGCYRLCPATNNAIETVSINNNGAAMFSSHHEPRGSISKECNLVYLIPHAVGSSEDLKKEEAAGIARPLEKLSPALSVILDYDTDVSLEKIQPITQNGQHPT
# CYP2C9 activ = CYP2C9 (human) activation; 1.4% of 96,000 active; activation factor at 5 µM; recombinant CYP2C9, luciferin-H conversion, luminescence; hits give high values; factor 1 = untreated enzyme, 0 = blocked; P11712;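 active = activation factor of 2 or more for CYP2C9 at a 5 µM dose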;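 note: 0 = sulfaphenazole-blocked wells and 1 = vehicle-only wells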
# CYP2C19 act = increases human CYP2C19 enzyme activity | P33261 | recombinant CYP2C19, luciferin-H EGE luminescence; hits give high values; 0 = fully inhibited enzyme, 1 = untreated enzyme | activation factor at 5 µM | 96,000 tested, under 10 active | AID 1025;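 active = activation factor of at least 2 at 5 µM in the primary screen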;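 note: 0 = wells with 2.5 mM tranylcypromine and 1 = vehicle-only wells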
# CYP2C9 inh = blocks human cytochrome P450 2C9; P11712; CYP2C9 Supersomes, luciferin-H conversion, luminescence; inhibition, % at 5 µM; 20% of 96,000 active;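 active = blocking of liver enzyme CYP2C9 beyond about 50% at 5 µM, limit read from the data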
# DAT uptake mod = human DAT dopamine uptake with cocaine, either direction. 1.3% of 110,000 active. AID 449768. LLC-PK1 hDAT cells, [14C]-dopamine uptake with cocaine IC80; actives deviate in either direction. B-score at 10 µM;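 active = Z score or B-score, a plate-position-corrected score, falls beyond the plate's 99.7% confidence bounds, in either direction; inactive = both scores lie inside the 99.7% bounds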;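 note: scored against the spread of the other compound wells on the same plate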
# CYP2C19 inhib = human CYP2C19 inhibition | inhibition, % at 5 µM | P33261 | CYP2C19 Supersomes, luciferin-H EGE luminescence, 30 min | 21% of 96,000 active;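 active = CYP2C19 inhibition above a set limit at 5 µM in the primary screen, cut at about 50% in these data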;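 note: plate controls were negative control wells for no effect and 2.5 mM tranylcypromine positive control for full effect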
# * = called active by the depositor; / = not tested or not shown. This is a sample that favours compounds with a hit; in the whole collection about 28% have one here.
SMILES,D1 allo mod,CYP2C9 activ,CYP2C19 act,CYP2C9 inh,DAT uptake mod,CYP2C19 inhib
Cn1c(=O)c2[nH]c(CN(Cc3ccccc3)Cc3ccccc3)nc2n(C)c1=O,-0.99,0.2,0.9,81*,/,6
CCOC(=O)N1CCN(C(=O)CSCC(=O)Nc2nc(-c3ccc(OC)cc3)cs2)CC1,0.043,0.2,0.2,83*,0.99,84*
COc1cc(-c2nnc(SCc3ccccc3Cl)o2)cc(OC)c1OC,/,0.7,0.6,30,/,45
O=C1C(Cl)=C(N2CCOCC2)C(=O)N1CCc1ccccc1,-0.72,1,0.1,2,0.98,88*
CCOC(=O)c1c(C)n(C)c2ccc(OCC(O)CN(CC)CC)cc12 (stereo not given),/,1,1.1,0,1.8,-9
COc1ccc(C(C)=O)cc1CN(C)C,/,1.2,1.1,-19,-0.023,-10
O=C1CC(=O)N(CCc2ccccc2)C(=O)N1CCc1ccccc1,-0.69,0.4,1,58*,0.36,3
COc1ccc(S(=O)(=O)Nc2ccccc2C(=O)OC2CCCN(C)C2)cc1OC (stereo not given),/,1.6,0.3,-60,1.4,66*
O=C(CCCc1nc(-c2ccccc2Cl)no1)NC1CCCCC1,0.62,0.9,0.9,6,-0.59,10
Cc1c(Br)cc(C(=O)NCCCN2CCOCC2)c(C)c1C,-0.14,1.6,0.8,-60,-1.2,24
O=C(NCc1cccnc1)/C(=C/c1ccc(-c2cccc(C(F)(F)F)c2)o1)NC(=O)c1ccccc1,/,0.8,0.7,24,/,31
Cc1cccc(NC(=S)NNC(=O)c2sccc2C)c1,/,0.1,0.3,88*,-1,73*
CCOC(=O)CNc1nc(C#N)nc(N2CCOCC2)n1,-0.041,1,1,-3,1,-5
CCOc1cc(NC(=S)Nc2ccccc2OC)c(OCC)cc1NC(=O)c1ccccc1C,/,0.6,0.8,44,1.6,21
C#CC(C)(CC)NC(=O)c1cc(OC)c(OC)c(OC)c1 (stereo not given),1.4,1.1,1.1,-12,-0.23,-9
COc1ccc(NC(=O)C2CCCN2C(=O)Nc2ccccc2)cc1OC (stereo not given),/,/,/,/,-0.4,/
CC1CCCCC1NS(=O)(=O)c1ccc(S(=O)(=O)NCc2ccncc2)cc1 (stereo not given),-1.5,0,0,100*,-0.031,98*
COc1ccc2[nH]c3nc(SC(C)C)nnc3c2c1,-4*,0.8,0.9,24,/,8
O=S(=O)(Nc1nc2c(s1)CCCC2)c1ccc2ccccc2c1,/,1,0.8,4,-1.4,16
Cn1c2c(c(=O)n(C)c1=O)C1(C(=O)Nc3ccccc31)C(C#N)=C(N)O2 (stereo not given),/,0.9,1,13,-0.084,0
Cc1cccc(C)c1NC(=O)CSc1nnc(CCCCCNC(=O)OC(C)(C)C)o1,-1.2,0.3,0.5,73*,0.021,50*
CCO[C@H]1OC(C(=O)NC2CC2)=C[C@@H](c2csc3ccccc23)[C@@H]1CCCO,/,/,/,/,0.75,/
N#Cc1nc(COc2cccc(Cl)c2)oc1N1CCCC1,1.4,0.8,0,18,-1.2,98*
N#Cc1c(-c2ccc(Cl)cc2)ccn2nc(C3CCCCC3)nc12,/,0.1,0.7,85*,1.8,26
O=C1C(=O)N(CCCn2ccnc2)C(c2cccnc2)/C1=C(/O)c1ccc(Br)cc1 (stereo not given),-0.64,/,/,/,/,/
SMILES,D1 allo mod,CYP2C9 activ,CYP2C19 act,CYP2C9 inh,DAT uptake mod,CYP2C19 inhib
CCCCC1=CC2=CC(=O)C(C)(OC(=O)CC)C(=O)C2=CN1CCc1ccc(Br)cc1 (stereo not given),/,/,/,/,-0.92,/
Cc1ccc(S(=O)(=O)NCc2ccc(C(=O)N3CCN(Cc4ccccc4)CC3)cc2)cc1,/,0.7,0.6,30,1.8,39
COc1cccc(C2CC(c3ccccc3)Nc3ncnn32)c1 (stereo not given),-0.12,0.6,0.1,44,0.31,95*
CCOC(=O)C1=C(C)NC(C)=C(C(=O)OCC)C1C(=O)OC1CCOC1=O (stereo not given),-0.02,1,0.7,-4,0.021,28
COc1ccc2c(C(=O)CN(C)C3CCCCC3)c[nH]c2c1,-0.39,/,/,/,1.3,/
C=CCn1c(COC)nnc1SCC(=O)c1ccc(F)cc1,0.012,1.2,0.6,-17,0.0015,36
CC(C)CC(=O)NCc1ccc(F)cc1,/,0.9,0.8,13,-0.57,22
CC1(C)NC(=O)N(CC(O)COc2ccccc2C(=O)Nc2ccccc2)C1=O (stereo not given),/,0.7,0.7,33,-0.31,28
Cc1nc2ccccc2n1CCc1nc2c3ccccc3nc(SCC#N)n2n1,/,1,0.8,1,/,17
CC(C)(C)C(=O)NC1CCN(C(=O)N2CCCC2)CC1,0.097,0.9,0.5,6,-0.02,53*
O=C(Cc1cc(=O)[nH]c(=O)[nH]1)NCCN1CCOCC1,0.31,/,/,/,0.38,/
C=CCNC(=O)c1onc(CSc2cccc(OC)c2)c1C(=O)NCC=C,/,/,/,/,0.51,/
COc1ccc(OC)c(-n2nnnc2SCC(=O)NCc2ccc3c(c2)OCO3)c1,1.6,0.4,0.2,60*,0.58,81*
CCn1c(SCC(=O)Nc2cc(OC)c(OC)c(OC)c2)nnc1-c1cccs1,-0.046,0.5,0.8,52*,0.42,19
CCn1c(COc2ccc(Cl)cc2)nnc1SCc1ccc(C#N)cc1,-0.67,0.2,0.2,76*,0.87,76*
N#CC1=C(SCc2ccccc2)NC2=C(C(=O)CCC2)C1c1ccc2c(c1)OCO2 (stereo not given),-0.48,0.6,0.6,43,0.62,40
Cc1cccc(NC(=O)CSc2nc3ccccc3c3nc(CCc4c(C)n[nH]c4C)nn23)c1,/,0.1,0.3,88*,3.8*,66*
Cn1cc(C(=O)c2ccccc2)cc1-c1nc2ccccc2n1C,-0.019,0.3,0.2,73*,2.6*,83*
O=C(NCC1CCCO1)C1CCCN1C(=O)NC1CCCCC1 (stereo not given),-0.0055,1.1,1.1,-14,-0.48,-13
O=C(Nc1ccccc1N1CCN(C(=O)c2ccccc2)CC1)c1cc2ccccc2o1,-2.4,0,0,96*,0.0062,97*
Cn1c(=O)[nH]c(=O)c2[nH]c(CN3CCN(C(=O)c4ccco4)CC3)nc21,0.51,1,1.1,5,-0.98,-7
O=C(C1=C[C@@H](c2ccc(C(F)(F)F)cc2)C[C@@H](OCc2ccc(CO)cc2)O1)N1CCN(Cc2ccccc2)CC1,/,/,/,/,0.054,/
CC(C)NC(=O)c1onc(CSc2cccc(F)c2)c1C(=O)O,/,0.7,1,35,0.94,-1
Oc1ccccc1N=Nc1nc(-c2ccccc2)c(-c2ccccc2)[nH]1,/,0.5,0.8,54*,-0.95,24
